The values below come from PubChem BioAssay AID1347426 (Functional Genomics Laboratory (NCATS/FGL), 2020).

Screen size: about 31,000 sequences; about 1,400 (4.5%) were called active. This is one part of a sample in which actives are shown more often than they occur.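 The calls were made as follows: active = median seed-adjusted z-score above 1 or below -1; inactive = the rest.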

This assay in a line: Novel Modifiers of Survival Motor Neuron (SMN) Protein: Gene Identification via Genome-wide siRNA Screen.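 Also: luminescence tracks full-length SMN protein made from the SMN2 reporter.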 The settings on record: HEK293T SMN2-luciferase reporter, siRNA knockdown, 72 h; actives lie on both sides. Summed up: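 Genome-wide siRNA screen (10418 genes, 3 siRNAs each, 1 pmol per well) by reverse transfection in HEK293T cells stably carrying an SMN2-luciferase reporter; luminescence after 72 hours, normalized to negative-control siRNA, log10-transformed, MAD-scored.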
As for GGAUAAUACAGAAGCAGAATT against SAP30BP, the median seed-adjusted z-score is -0.257 (inactive).

As for GCAGUUCACCCAUCCAGUATT against THY1, the median seed-adjusted z-score was -1.1 (active).

As for GCCUUGUCGAAUUCUGUCATT against FOXO3, the median seed-adjusted z-score is -0.712 (inactive). For the sequence UGCUCGUGCUCGUUCCAAATT against ING4, the median seed-adjusted z-score is -0.152 (inactive). On to GGAGACCUGCGAUUACUUUTT against BARX2, for which the median seed-adjusted z-score is -0.206 (inactive). As for CCACGGCUGCAACAUCUUUTT against PDE2A, the median seed-adjusted z-score was -0.2 (inactive). For CCUACUACCUCAAACACCATT against SYVN1, the median seed-adjusted z-score was -1.41 (active). In the case of GAACUGUCGUAAACGCAAATT against NFE2L3, the median seed-adjusted z-score is 0.118 (inactive). As for GCGUGAUCCUUGCCUCUAATT against GDPD4, the median seed-adjusted z-score was 0.0109 (inactive). GAUCAACUGUGGAAAUAUUTT against KISS1R: the median seed-adjusted z-score is -0.299 (inactive). As for ACUGAAAGCUGAUUAAUUATT against KLK2, the median seed-adjusted z-score is 0.0716 (inactive). As for CAUGAACCCUUGGUAGAUATT against TBRG1, the median seed-adjusted z-score was -1.47 (active). With GCGUGGACCCAAAUCAAUATT against KARS, the median seed-adjusted z-score was -0.152 (inactive). As for GGAGUUCGUUCAGAGACCATT against MOCS2, the median seed-adjusted z-score was 0.0327 (inactive). With CCCUAGAGUAUUACACGGATT against DGKD, the median seed-adjusted z-score was 0.35 (inactive). GAUCCUAAAUCAUGACUUATT against COX6B1: the median seed-adjusted z-score is -0.706 (inactive). Consider GGAUCCUAUUGAGAGGCUATT against HS2ST1, for which the median seed-adjusted z-score was 0.421 (inactive). With CAAACUCUACAUCACCUUUTT against GPR32, the median seed-adjusted z-score is -1.2 (active). CACGGGAUAUGGAACGAAATT against CXCR7: the median seed-adjusted z-score was -0.511 (inactive). For the sequence GCAAGACCGUGAGACAACUTT against SENP7, the median seed-adjusted z-score was 0.547 (inactive). The value for CUGCAGCUUUUAUCACAAATT against SLC25A33 was -0.0252 (inactive); that for GGAGAGUUAAGAUCAAUGUTT against KCNB2 was 1.22 (active); that for GCAAGGCGGUGUUUAUGGATT against DLX1 was 0.0356 (inactive). Regarding CACCUCCGAUAAGCCCUAUTT against ZIC2, the median seed-adjusted z-score is -0.162 (inactive).

Consider GGCUUGGAUCAAUCUAAGATT against HNRNPL, for which the median seed-adjusted z-score is 1.04 (active). Turning to UGCUCAGCAGUACAACGUATT against SYN1, the median seed-adjusted z-score was -0.458 (inactive).

For the sequence GCUAAUCAUUGAGUAUGCATT against KLHL10, the median seed-adjusted z-score was 0.0708 (inactive).

Consider CAUCGUCUCUGCUGACAAATT against TUBAL3, for which the median seed-adjusted z-score is 1.05 (active).

GGGAUACAUUUAAGCGCAATT against SYTL2: the median seed-adjusted z-score was 0.211 (inactive).

As to GCAAUGUGGUCAAGACGGATT against INHBE, the median seed-adjusted z-score was 0.172 (inactive).

Take CGAGGAUAUUGACUGGGUATT against PRKCZ: the median seed-adjusted z-score is -0.175 (inactive). Regarding CUGCCUACGUGAACUGGAUTT against TPSG1, the median seed-adjusted z-score was 0 (inactive). Regarding GUGAUAAAGUGAUAAGAUUTT against CPA6, the median seed-adjusted z-score is 0.343 (inactive).

On to UGAACCUUGUGAUAGAUGATT against SNRPG, for which the median seed-adjusted z-score was -3.09 (active). As for GGAAGAGUCAUACAUCAAUTT against DDX55, the median seed-adjusted z-score was 0.507 (inactive).

With AAUGGAACCUGUAAGUGUATT against GCN5L2, the median seed-adjusted z-score was 0.013 (inactive). Regarding GGGAGAUCUUCGACUCAUATT against ADRBK1, the median seed-adjusted z-score is 0 (inactive). As for GCACUCAUGUCAUACUGAATT against LIPA, the median seed-adjusted z-score is 0.535 (inactive). The value for GGAAUACAUCAGAAUGGUATT against ITCH was 0.199 (inactive); that for CGACAACAUAUGUUCCGGATT against TNFRSF11B was 0.582 (inactive); that for GCCUGUGAAGUGAACCUGATT against TMPRSS6 was 1.29 (active). For CCCUGUACGUGUACAUCAUTT against MPG, the median seed-adjusted z-score was -0.0888 (inactive). CAUUAGUACUUCGAUCUAUTT against PHCA: the median seed-adjusted z-score is 0.0568 (inactive). For the sequence GAAGGAAUGAAAUCCGGAATT against TRIM8, the median seed-adjusted z-score was -0.296 (inactive). Consider CGAAGUGAGUGAUAACAGUTT against RNF157, for which the median seed-adjusted z-score was 0.0197 (inactive).

Take CCUGCGUCUCUACAACUAUTT against AURKB: the median seed-adjusted z-score is 0.0901 (inactive). On to GGACAUCCUGUCAUAGAAATT against UTP3, for which the median seed-adjusted z-score is -1.08 (active). Consider GGCUGAGAUGCGUCGUAAATT against ARCN1, for which the median seed-adjusted z-score is -1.25 (active). With GAAUGAUUUUCCAAAUGGATT against SLC25A21, the median seed-adjusted z-score was -0.219 (inactive). The value for CCACGCUCAUCAUCUCCAATT against SLC4A2 was -0.539 (inactive). The value for CCAGAUAUGGUAUCCCAAUTT against ZNF227 was 0.0194 (inactive); that for CAUCUGAUCCGGGAAAUCATT against GALNT14 was 0 (inactive); that for GCAUCACCAUCCUUCCGCATT against BACE1 was -0.537 (inactive). Regarding GCUUUAUGCUGCUAAGGCATT against PGD, the median seed-adjusted z-score is -1.55 (active).

Take CGACCCUCAGAAUGAUAAATT against ARPC3: the median seed-adjusted z-score is -0.237 (inactive). In the case of CAUCCCAGAUCAAACUGUATT against TFAP2A, the median seed-adjusted z-score was -0.384 (inactive).

On to GGGAUCUAGUGAAUAAACUTT against EIF2B4, for which the median seed-adjusted z-score was 0 (inactive).

On to CCAAGACGAUGAGAGUAUATT against UGCGL2, for which the median seed-adjusted z-score is -0.456 (inactive). As to CACCCAUGCUGACAGUGAATT against HLA-DMA, the median seed-adjusted z-score is -0.00543 (inactive). Take GAGUCACAAUCGCAUGAAATT against FKBP9: the median seed-adjusted z-score is 0.359 (inactive). The value for CUACAGCCUAUAUAUGAAATT against FCRL1 was -0.873 (inactive); that for GCAUCCUCAUCAACCGCAATT against SAPS1 was 1.16 (active); that for CUACCAGGCUUAAUAGGAATT against GFM2 was 0.26 (inactive). On to GUGCGAUUCUGGAUGACAATT against EVI1, for which the median seed-adjusted z-score is 0 (inactive). Take CACUUAUACUAAGCACCAATT against CCNB1: the median seed-adjusted z-score was 0.163 (inactive).

With CCCAGUUCCUGCUAUCUCATT against POU2F3, the median seed-adjusted z-score was -1.53 (active). For GGACCCUACCAGAACUACATT against SEMA6D, the median seed-adjusted z-score was 0.0624 (inactive). As for GGAAGUUCAUGCCUCUGGATT against UBA7, the median seed-adjusted z-score was 2.41 (active).

For the sequence GAUUCAGUGUGGGAGAGUUTT against MCAT, the median seed-adjusted z-score was 0 (inactive). For GCCUACCCAUUUGUGAACATT against PEX12, the median seed-adjusted z-score was -0.129 (inactive).

In the case of GCUGGAAAAGGUUAACGAATT against PKNOX1, the median seed-adjusted z-score was 0.68 (inactive).

In the case of GAAUUAACUUCAUGGUGAATT against PPM1K, the median seed-adjusted z-score is 0.154 (inactive). Take AGGUCUGGACGACAACUAUTT against MST1: the median seed-adjusted z-score is -1.47 (active). On to CUGAUGCUCUGUAUCCCAATT against TNRC4, for which the median seed-adjusted z-score was 0.801 (inactive). Take GCAAUAAGAGAGAUCAGUATT against PDSS1: the median seed-adjusted z-score is -0.287 (inactive).

On to CCCACUAUGCAAAAUGUAATT against PCMT1, for which the median seed-adjusted z-score is 0.139 (inactive).

Consider GUAUCUAACUUAUCUACUATT against HTR5A, for which the median seed-adjusted z-score is -0.0687 (inactive). On to GCAGCAUCAAUGUCUGGAATT against SLC6A8, for which the median seed-adjusted z-score is -0.0673 (inactive). For CGAGAUAACUACUUUCGGATT against RALB the value was -0.534 (inactive). Take AGGAGAAUGUGAUCCGAGATT against TXNDC14: the median seed-adjusted z-score was -2.39 (active). Consider GGAGUUAUAUUUAGUGAUATT against ABCA10, for which the median seed-adjusted z-score is -0.104 (inactive). As for CCUGCAAGCUGUCAACUUUTT against PRKACA, the median seed-adjusted z-score is -0.137 (inactive).

As for GGUGAGAUGUGGUCUAUAUTT against HES7, the median seed-adjusted z-score is -0.286 (inactive). GGAUAUGGUGAGAAUAGAATT against MTHFS: the median seed-adjusted z-score is 0.166 (inactive). Regarding GGAGAACCACAGUUGCUUUTT against IL17RA, the median seed-adjusted z-score is -1.29 (active). Regarding GCAAGGCAGCUGUUCUGAATT against PGLS, the median seed-adjusted z-score was 0.188 (inactive).

In the case of GGAAUCGUGGAGAAUAUGATT against NUBP2, the median seed-adjusted z-score is -0.21 (inactive). For the sequence GGACUGCACUACUCCAUGATT against ADAMTS2, the median seed-adjusted z-score is -0.338 (inactive). As for CGAGAGUAAUUUGAAGAAUTT against SIGMAR1, the median seed-adjusted z-score was -1.4 (active). AGACCAUUGAGACCCGGAATT against PRPH: the median seed-adjusted z-score was 0 (inactive). For the sequence GCUCAUCGUGGGUCUCCUATT against POR, the median seed-adjusted z-score was 0.189 (inactive).

In the case of CAGCUAUACAGGAAUUAUUTT against SLC25A16, the median seed-adjusted z-score is 0.0479 (inactive).

With GGAUUCAUCCUUACCCUCATT against PPP2R4, the median seed-adjusted z-score is 0.318 (inactive). Take GAACUAGGAGAUACAAUAUTT against ELOVL6: the median seed-adjusted z-score is 0.742 (inactive). With CUACCAUGGUGUACCAACATT against QRICH1, the median seed-adjusted z-score was -1.04 (active). In the case of GCCCUGAAGAUAUCGUGAATT against PARVG, the median seed-adjusted z-score is 0.321 (inactive). Turning to GAACCAGAUGAGACAUUCATT against SPSB1, the median seed-adjusted z-score is -0.378 (inactive). The value for GAUUCCCUGCAUCAACUAATT against SQLE was -1.14 (active); that for GCUCCUCGUUUGUAGAAGATT against SLIT3 was -0.453 (inactive).

For the sequence GCCUAAUUGCGGAACAUAUTT against ESCO1, the median seed-adjusted z-score was 0.755 (inactive). As to ACUUCAAGCUCCUAAGCCATT against HBA1, the median seed-adjusted z-score is -1.03 (active). GCAAGAGAAUUAAACUGCATT against RAB8A: the median seed-adjusted z-score was -0.0436 (inactive). In the case of AGAUCGACGUGAUCAAGCATT against GNAS, the median seed-adjusted z-score is -0.531 (inactive). As to CUGUAGAACUAGUCCUUAUTT against PRKRIR, the median seed-adjusted z-score is 0 (inactive). CAAUAAGGCUCAUGCACAATT against GNAQ: the median seed-adjusted z-score is -1.23 (active). As to CAAUGUCCCAAGAUAAAGATT against PRPSAP1, the median seed-adjusted z-score is 0.224 (inactive).

In the case of GGAUGUCCAGAGGCACUAATT against POLA2, the median seed-adjusted z-score was -0.114 (inactive). Consider GACAUAUGCAAGAACUAUATT against PSAP, for which the median seed-adjusted z-score was 0.107 (inactive). In the case of GAUGUGAAAUGGAGAAGUATT against KLF5, the median seed-adjusted z-score is -0.338 (inactive).
